# The supplement of paper PMC7156485
# ± gives the standard deviation of the averaged measurements.
# Test system: HCC1569
# Assay: cell number relative to DMSO (% of DMSO); higher = more cells (less growth inhibition / toxicity)
# Conditions: concentration: 10 µM; 24 h
# In short: (§1)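 H1.0 nuclear intensity or cell number is stated as percent of the plate control, based on the median of replicates, and HCC1569 values were smoothed for positional effects. These came from HCC1569 and TDF cells treated with compounds at 10 µM for 24 h at 37 °C in triplicate, then fixed in 3.7% formaldehyde and stained with a rabbit anti-H1.0 antibody, an AlexaFluor 647 secondary and DAPI.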
# 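Also: TDF denotes transformed human dermal fibroblasts of mesenchymal origin.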
row,SMILES,cell number
1,CC(N)Cc1c[nH]c2ccc(OCc3cccs3)cc12.Cl (stereo not drawn),102
2,O=C(O)CCCc1ccc(N(CCCl)CCCl)cc1 [Chlorambucil],86.2 ± 2.5
3,Cc1[nH]c2ccc(Cl)cc2c1C1=CCNCC1.Cl,99.8
4,"CCCCCC=CCC=CCC=CCCCCCCC(=O)NCCO [Anandamide (20:3,n-6)]",101
5,COc1cc2c(c3oc4cccc(O)c4c(=O)c13)C1C=COC1O2 (stereo not drawn) [Sterigmatocystin],80.2
6,CC1CCC2N(C1)CC1C3CC4C(CC(=O)C5CC(O)CCC54C)C3CCC1C2(C)O (stereo not drawn) [Imperialine],102
7,CC(NC(C)(C)C)C(=O)c1cccc(Cl)c1 (stereo not drawn) [Amfebutamone],96.8
8,CC12C(=O)OC(=O)C1(C)C1CCC2O1 (stereo not drawn) [Cantharidin],20.6 ± 2.2
9,Br.Br.CN(C)CCN(C)CCc1ccc(Cl)c(Cl)c1,96.6
10,COc1ccc2c(c1)N1C(C=C(C)C)OOC(C)(C)CC3C1C2C(O)C1(O)C(=O)N2CCCC2C(=O)N31 (stereo not drawn) [Verruculogen],102
11,Cc1nc(-c2ccc(-c3ccc(C(=O)N4CCc5cc6c(cc54)C4(CCN(C)CC4)CO6)cc3)c(C)c2)no1.Cl,70.1
12,COc1ccc(C(=O)N2CCCC2=O)cc1 [Aniracetam],100.1 ± 0.23
13,NC(=O)CN1CCCC1=O [Piracetam],99.5
14,NC(=S)NN=Cc1coc2ccccc2c1=O.[Cl][Cu][Cl],96.2
15,COc1cc2c(cc1O)CCNC2C (stereo not drawn) [Salsoline],100
16,C=C1C2CC3(C1O)C1CC4C5(C)CCC(O)C4(C1N(CC)C5)C3CC2=O (stereo not drawn) [Songorine],101
17,CCN(CC)C(=O)NC1CC2c3cccc4[nH]cc(c34)CC2N(C)C1 (stereo not drawn) [R(+)-Terguride],101
18,CC1Cc2cc3c(cc2C(c2ccc(N)cc2)=NN1)OCO3 (stereo not drawn),98.9
19,Br.COC1CC=C2CCN3CCC4=C(CC(=O)OC4)C23C1 (stereo not drawn) [Dihydro-beta-erythroidine hydrobromide],104
20,CC(=O)OC1CC2CCC3C(CCC4(C)C3CC([N+]3(C)CCCCC3)C4OC(C)=O)C2(C)CC1[N+]1(C)CCCCC1.[Br-].[Br-] (stereo not drawn) [Pancuronium bromide],103

row,SMILES,cell number
1,COc1ccc2c(c1OC)C(=O)OC2C1c2cc3c(cc2CCN1C)OCO3 (stereo not drawn),107
2,C#CCN(C)C(C)Cc1ccccc1.Cl [(R)-(-)-Deprenyl.HCl],104
3,Cl.N[C@@H](CCl)C(=O)O [beta-Chloro-L-alanine hydrochloride],101
4,CC1CCCC(O)CCCCCc2cc(O)cc(O)c2C(=O)O1 (stereo not drawn),102
5,CCN(CC)c1ncnc2c1ncn2C1OC(COP(=O)([O-])OP(=O)([O-])C(Br)(Br)P(=O)([O-])O)C(O)C1O.[Na+].[Na+].[Na+] (stereo not drawn),102
6,CN(C)C1C(=O)C(C(N)=O)=C(O)C2(O)C(=O)C3=C(O)c4c(O)cccc4C(C)(O)C3CC12 (stereo not drawn) [Tetracycline],104
7,CN1C2CC(OC(=O)C(CO)c3ccccc3)CC1C1OC12 (stereo not drawn) [Scopolamine],102
8,C1CCC(NC2CCCCC2)CC1,96.5
9,N#CC(C#N)=Cc1ccc([N+](=O)[O-])c(O)c1 [Tyrphostin AG 126],99.1
10,NC(=O)CN1CC(O)CC1=O (stereo not drawn) [Oxiracetam],101
11,CCC1CN2CCc3cc(OC)c(OC)cc3C2CC1CC1NCCc2cc(OC)c(OC)cc21.Cl.Cl (stereo not drawn) [Emetine dihydrochloride hydrate],57.5
12,CN(C)C(=O)Oc1cccc([N+](C)(C)C)c1.COS(=O)(=O)[O-],109
13,CC(N)C(=O)OC(C)(C)Cc1ccc(Cl)cc1.Cl (stereo not drawn) [Alaproclate hydrochloride],102
14,CCCCCN(C)CCC(O)(P(=O)([O-])O)P(=O)(O)O.[Na+],99.5
15,CC1Cc2c(Cl)cc(C(=O)NC(Cc3ccccc3)C(=O)O)c(O)c2C(=O)O1 (stereo not drawn) [Ochratoxin A],107
16,CC(CCc1ccccc1)NC(C)C(O)c1ccc(O)cc1.Cl (stereo not drawn) [Nylidrin hydrochloride],102
17,Br.COC(=O)C1=CCCN(C)C1,102
18,COc1cc(CC(C)N)c(OC)cc1I.Cl (racemic),101
19,CN1CCC23CCCCC2C1Cc1ccc(O)cc13.O=C(O)C(O)C(O)C(=O)O [Dextrorphan D-tartrate],103

# Test system: TDF
# Assay: as above
# Conditions: concentration: 10 µM; 24 h
# In short: as §1
row,SMILES,cell number
1,CC(N)Cc1c[nH]c2ccc(OCc3cccs3)cc12.Cl (stereo not drawn),115
2,O=C(O)CCCc1ccc(N(CCCl)CCCl)cc1 [Chlorambucil],85.1 ± 7.6
3,Cc1[nH]c2ccc(Cl)cc2c1C1=CCNCC1.Cl,93.5
4,"CCCCCC=CCC=CCC=CCCCCCCC(=O)NCCO [Anandamide (20:3,n-6)]",97.4
5,COc1cc2c(c3oc4cccc(O)c4c(=O)c13)C1C=COC1O2 (stereo not drawn) [Sterigmatocystin],75.6
6,CC1CCC2N(C1)CC1C3CC4C(CC(=O)C5CC(O)CCC54C)C3CCC1C2(C)O (stereo not drawn) [Imperialine],88.5
7,CC(NC(C)(C)C)C(=O)c1cccc(Cl)c1 (stereo not drawn) [Amfebutamone],108
8,CC12C(=O)OC(=O)C1(C)C1CCC2O1 (stereo not drawn) [Cantharidin],10.9 ± 0.21
9,Br.Br.CN(C)CCN(C)CCc1ccc(Cl)c(Cl)c1,102
10,COc1ccc2c(c1)N1C(C=C(C)C)OOC(C)(C)CC3C1C2C(O)C1(O)C(=O)N2CCCC2C(=O)N31 (stereo not drawn) [Verruculogen],106
11,Cc1nc(-c2ccc(-c3ccc(C(=O)N4CCc5cc6c(cc54)C4(CCN(C)CC4)CO6)cc3)c(C)c2)no1.Cl,94.7
12,COc1ccc(C(=O)N2CCCC2=O)cc1 [Aniracetam],97.8 ± 14
13,NC(=O)CN1CCCC1=O [Piracetam],99.2
14,NC(=S)NN=Cc1coc2ccccc2c1=O.[Cl][Cu][Cl],86
15,COc1cc2c(cc1O)CCNC2C (stereo not drawn) [Salsoline],104
16,C=C1C2CC3(C1O)C1CC4C5(C)CCC(O)C4(C1N(CC)C5)C3CC2=O (stereo not drawn) [Songorine],108
17,CCN(CC)C(=O)NC1CC2c3cccc4[nH]cc(c34)CC2N(C)C1 (stereo not drawn) [R(+)-Terguride],110
18,CC1Cc2cc3c(cc2C(c2ccc(N)cc2)=NN1)OCO3 (stereo not drawn),112
19,Br.COC1CC=C2CCN3CCC4=C(CC(=O)OC4)C23C1 (stereo not drawn) [Dihydro-beta-erythroidine hydrobromide],98.2
20,CC(=O)OC1CC2CCC3C(CCC4(C)C3CC([N+]3(C)CCCCC3)C4OC(C)=O)C2(C)CC1[N+]1(C)CCCCC1.[Br-].[Br-] (stereo not drawn) [Pancuronium bromide],96.9

row,SMILES,cell number
1,COc1ccc2c(c1OC)C(=O)OC2C1c2cc3c(cc2CCN1C)OCO3 (stereo not drawn),97.5
2,C#CCN(C)C(C)Cc1ccccc1.Cl [(R)-(-)-Deprenyl.HCl],103
3,Cl.N[C@@H](CCl)C(=O)O [beta-Chloro-L-alanine hydrochloride],97.8
4,CC1CCCC(O)CCCCCc2cc(O)cc(O)c2C(=O)O1 (stereo not drawn),93.5
5,CCN(CC)c1ncnc2c1ncn2C1OC(COP(=O)([O-])OP(=O)([O-])C(Br)(Br)P(=O)([O-])O)C(O)C1O.[Na+].[Na+].[Na+] (stereo not drawn),101
6,CN(C)C1C(=O)C(C(N)=O)=C(O)C2(O)C(=O)C3=C(O)c4c(O)cccc4C(C)(O)C3CC12 (stereo not drawn) [Tetracycline],109
7,CN1C2CC(OC(=O)C(CO)c3ccccc3)CC1C1OC12 (stereo not drawn) [Scopolamine],105
8,C1CCC(NC2CCCCC2)CC1,102
9,N#CC(C#N)=Cc1ccc([N+](=O)[O-])c(O)c1 [Tyrphostin AG 126],111
10,NC(=O)CN1CC(O)CC1=O (stereo not drawn) [Oxiracetam],111
11,CCC1CN2CCc3cc(OC)c(OC)cc3C2CC1CC1NCCc2cc(OC)c(OC)cc21.Cl.Cl (stereo not drawn) [Emetine dihydrochloride hydrate],20.6
12,CN(C)C(=O)Oc1cccc([N+](C)(C)C)c1.COS(=O)(=O)[O-],103
13,CC(N)C(=O)OC(C)(C)Cc1ccc(Cl)cc1.Cl (stereo not drawn) [Alaproclate hydrochloride],111
14,CCCCCN(C)CCC(O)(P(=O)([O-])O)P(=O)(O)O.[Na+],105
15,CC1Cc2c(Cl)cc(C(=O)NC(Cc3ccccc3)C(=O)O)c(O)c2C(=O)O1 (stereo not drawn) [Ochratoxin A],92.7
16,CC(CCc1ccccc1)NC(C)C(O)c1ccc(O)cc1.Cl (stereo not drawn) [Nylidrin hydrochloride],109
17,Br.COC(=O)C1=CCCN(C)C1,112
18,COc1cc(CC(C)N)c(OC)cc1I.Cl (racemic),109
19,CN1CCC23CCCCC2C1Cc1ccc(O)cc13.O=C(O)C(O)C(O)C(=O)O [Dextrorphan D-tartrate],105
